# Experimental data published in the supplement of paper PMC3334620.
# Over roughly 33,000 sequences, “E-score (-0.5 to 0.5)” has its median near -0.017; the highest 2% begin near 0.3. The list comes from a sample in which the highest values are over-represented; it also holds similar and randomly drawn sequences.
# Target: T1, Sut1 (UniProt P53032)
# T1 sequence: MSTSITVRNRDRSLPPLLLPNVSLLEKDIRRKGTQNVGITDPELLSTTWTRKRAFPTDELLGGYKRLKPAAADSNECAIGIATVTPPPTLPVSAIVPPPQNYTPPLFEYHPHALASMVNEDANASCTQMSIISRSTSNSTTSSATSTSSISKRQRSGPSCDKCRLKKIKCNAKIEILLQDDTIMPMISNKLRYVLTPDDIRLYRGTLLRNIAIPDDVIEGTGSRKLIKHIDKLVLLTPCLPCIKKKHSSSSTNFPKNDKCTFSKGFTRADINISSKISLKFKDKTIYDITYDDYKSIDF
# Assay: PBM E-score (8-mer binding enrichment) (E-score (-0.5 to 0.5)); higher = stronger / more preferred TF binding
# Conditions: protein concentration: 200 nM; construct: GST-full length
# Description: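 Universal 'all 10-mer' protein binding microarrays (Agilent AMADID 015681) probed with GST-tagged S. cerevisiae TFs (full-length or DBD) made by in vitro transcription/translation (PURExpress), about 100-200 nM. Bound TF was detected with fluorescent anti-GST. Each ungapped 8-mer (which stands for itself and its reverse complement) is scored by the PBM enrichment score (E-score), a modified Wilcoxon-Mann-Whitney statistic from -0.5 to +0.5, computed with the Universal PBM Analysis Suite. Scale: above 0.35 generally sequence-specific binding.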
row,Sequence,PBM E-score
1,CAGACTAG,-0.288
2,AAATCGGG,0.0832
3,AAGAACTT,0.183
4,CCTGTCAA,-0.085
5,TGGCAGAA,-0.0838
6,ATATAACG,0.299
7,CTACTATC,0.312
8,CTCCGTAA,0.328
9,CCACCGGC,0.0248
10,AAATTATG,0.175
11,CGGAATAC,0.325
12,GATACGCA,-0.141
13,AATTAATT,0.206
14,ACGGACCA,0.277
15,CCGCTCAA,-0.078
16,GCAGTAAC,-0.144
17,CTCCGCGC,0.327
18,ACTGCTTA,0.0551
19,AACAGAAT,0.0169
20,GGACGTAA,-0.136
21,GGCTTTAC,0.113
22,CCACGGAC,0.202
23,AATGTCCT,-0.0934
24,GCCGGACA,0.273
25,ATATGCAC,0.133

row,Sequence,PBM E-score
1,CCGAAAAA,0.352
2,AAGAGCGG,0.0491
3,CGGAGCAC,0.175
4,AAGAAGGA,0.0609
5,CCCCGGCG,-0.00882
6,ACCGGACC,0.364
7,ATATTAAA,0.37
8,CTCCGAAC,0.468
9,ACCTGATC,-0.177
10,AGTTCGGC,0.126
11,CCGACCCA,0.0491
12,AGAACAGC,-0.0298
13,ACGCATCA,-0.0138
14,GAAACAAA,0.321
15,ATATAAAT,0.325
16,ATAAAATA,0.323
17,CTCGGAAA,0.19
18,CGACTTAA,0.00564
19,ATTACTTA,0.327
20,CCTCGGAA,0.215
21,ACGGACCG,-0.0134
22,ATTTAATA,0.265
23,TTAATAAA,0.341
24,AATTCCGA,0.371
25,AATCCGCT,-0.0383

row,Sequence,PBM E-score
1,AGCCTTCC,-0.158
2,ACAATTTC,0.0702
3,CCGGAGTA,0.49
4,CGGGCCCA,-0.109
5,CCATATAG,-0.0893
6,ACAACGGA,0.335
7,CCGAGTAG,0.112
8,CCTTCCGA,0.134
9,CAATATTA,0.296
10,CTGGTAAA,0.141
11,ACTGTGTA,0.0481
12,CCTCCGGA,0.374
13,CGGCCGCC,-0.05
14,GAATTATC,0.0676
15,CTCTCGAA,-0.282
16,ATGACAAT,0.198
17,AGTCCTAT,0.0983
18,GCTCGGCC,-0.204
19,AACAAGCG,-0.0413
20,CAGGTTAG,-0.082
21,CGACAGCA,-0.0542
22,ATCCGGGC,0.127
23,CGACCTGA,-0.184
24,ATGCTAGA,0.0093
25,TAAAGAAA,0.301

row,Sequence,PBM E-score
1,GTCCGAGA,0.428
2,CTTTAAAC,0.105
3,GAATCGCA,-0.0351
4,AATATTAA,0.263
5,TCAAGAAA,0.316
6,TAATATCA,0.306
7,CCCGGAAC,0.129
8,ACCGTGAA,0.00123
9,CGGTTTAC,0.00822
10,CTGCCCAG,-0.222
11,AGTCGAAA,0.115
12,CGACTTAC,-0.0195
13,AAACAAAC,0.165
14,CTGTGCAC,-0.277
15,CGACGGAC,0.349
16,CTCAAGCC,-0.126
17,GGTCGGAC,0.259
18,AGACTTTA,-0.111
19,CACCGTGC,-0.263
20,CGCAACCC,0.023
21,AATATACA,0.29
22,TAACTTAA,0.246
23,CCTTTAGC,-0.0413
24,GTTATTTA,0.257
25,CGCCCGAA,-0.101

row,Sequence,PBM E-score
1,CTATTTAA,0.188
2,ACTCATCG,0.0167
3,ATACTCCC,0.108
4,CGCCAAAG,-0.237
5,AATCGGGC,-0.0945
6,CTCCGCAG,0.364
7,CGTCGGAA,0.196
8,CCGGAGGC,0.156
9,ATTGAATA,0.315
10,TTCATGAA,0.00239
11,GGGATACA,-0.064
12,AATGTGAG,0.13
13,AGAGGCTC,-0.103
14,GCGGAGAA,0.279
15,CAGAAGGG,-0.238
16,ACAAGTCG,-0.264
17,ACGTCTCA,-0.0462
18,AGTCCGAT,0.486
19,AGATGATA,0.175
20,CTAAACTC,0.225
21,CGGGCCCG,0.316
22,CATAAATA,0.168
23,CGTCCGTC,-0.154
24,ATCCGATC,0.18
25,ATTCCCTC,-0.233

row,Sequence,PBM E-score
1,CCGCGACC,-0.177
2,CCCAGCCG,-0.222
3,AATACAAA,0.348
4,GCCGGCGC,0.089
5,ACGTGGTG,-0.133
6,GCAGAATA,-0.0687
7,CTCTCCGA,0.257
8,TCACCGCA,-0.0955
9,CGGAGCGC,0.118
10,CATGGCAG,-0.108
11,AAGGGGGA,-0.0309
12,AATTCTGG,-0.0608
13,CTAACCTA,0.0178
14,GGGAGAAA,-0.0502
15,ACGGAGAC,0.232
16,CAATCTCC,0.312
17,ACGGACCT,0.339
18,ATGGAGTC,0.0281
19,ACTTATAT,0.325
20,CGGATGCA,-0.0215
21,AGCGGAAT,0.0494
22,GCTCCAGA,-0.199
23,CTATCAAC,0.208
24,AGTTTAAT,0.069
25,ATACAGTG,0.0667

row,Sequence,PBM E-score
1,AGCGTCAT,-0.0756
2,ACGGAGCC,0.219
3,CAGTCCGC,0.196
4,CTCAGCGA,-0.204
5,GCGGAGAC,0.183
6,TAGTCCGA,0.48
7,CGTCTTGA,0.0919
8,AGTGGATG,-0.0759
9,AGTATCAG,-0.0501
10,CATCGGGG,-0.00411
11,CACCGAGA,-0.0582
12,ATTTCGGC,0.0959
13,GCTTCGTA,0.0454
14,AAGAGACC,-0.0189
15,ATCTGAGC,0.113
16,GTCGGAGA,0.325
17,CAAGCAAC,-0.124
18,ACTCCGCC,0.438
19,ATGTCCCG,0.0332
20,CGTTGCGC,-0.153
21,ATCAGTTA,0.204
22,ATACTGGA,0.122
